# Assay results as given in PubChem BioAssay AID1159580 (chemical genetic matrix, 2015).
# The whole screen tested about 5,500 compounds, of which about 2,000 (36%) were called active. Roughly 18% stayed inconclusive and do not appear here. The list shows a part of the results. A number with no mark means an inactive call. No stated cut-off is given here; in the data, active means normalized growth mostly below about 0.91 (no sharp cut-off); inconclusive means no clear call, values can overlap the other calls; inactive means mostly above about 0.92.
# Test: chemical genetic growth profiling, strain panel (AID 1159580);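 further: tested at 20 µM; growth read once vehicle control cultures reached saturation at 30 °C; 1 = growth at the plate median or of vehicle wells; lower values mean less growth of the strain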
# Conditions: S. cerevisiae deletion strains, growth OD
# [1] = locus YAL021C, strain ccr4, active compounds read low
# [2] = locus YAL026C, strain drs2, active compounds read low
# [3] = locus YAL030W, strain snc1, active compounds read low
# [4] = locus YBL061C, strain skt5, active compounds read low
# [5] = locus YBR009C, strain hhf1, active compounds read low
# [6] = locus YBR023C, strain chs3, active compounds read low
# [7] = locus YBR171W, strain sec66, active compounds read low
# [8] = locus YBR231C, strain swc5, active compounds read low
# [9] = locus YBR279W, strain paf1, active compounds read low
# [10] = locus YCL011C, strain gbp2, active compounds read low
# [11] = locus YCL016C, strain dcc1, active compounds read low
# [12] = locus YCL069W, strain vba3, active compounds read low
# [13] = locus YCR088W, strain abp1, active compounds read low
# [14] = locus YDL005C, strain med2, active compounds read low
# [15] = locus YDL040C, strain nat1, active compounds read low
# [16] = locus YDR001C, strain nth1, active compounds read low
# [17] = locus YDR069C, strain doa4, active compounds read low
# [18] = locus YDR137W, strain rgp1, active compounds read low
# [19] = locus YDR159W, strain sac3, active compounds read low
# [20] = locus YDR297W, strain sur2, active compounds read low
# [21] = locus YDR334W, strain swr1, active compounds read low
# [22] = locus YDR335W, strain msn5, active compounds read low
# [23] = locus YDR392W, strain spt3, active compounds read low
# [24] = locus YEL003W, strain gim4, active compounds read low
# [25] = locus YEL037C, strain rad23, active compounds read low
# [26] = locus YEL061C, strain CIN8 (second series), active compounds read low
# [27] = locus YER015W, strain faa2, active compounds read low
# [28] = locus YER016W, strain bim1, active compounds read low
# [29] = locus YER111C, strain swi4, active compounds read low
# [30] = locus YER155C, strain BEM2 (second series), active compounds read low
# [31] = locus YFR010W, strain ubp6, active compounds read low
# [32] = locus YGL167C, strain pmr1, active compounds read low
# [33] = locus YGL173C, strain kem1, active compounds read low
# [34] = locus YGL227W, strain vid30, active compounds read low
# [35] = locus YGL240W, strain doc1, active compounds read low
# [36] = locus YGL253W, strain hxk2, active compounds read low
# [37] = locus YHR013C, strain ard1, active compounds read low
# [38] = locus YHR027C, strain rpn1, active compounds read low
# [39] = locus YHR142W, strain chs7, active compounds read low
# [40] = locus YJL092W, strain hpr5, active compounds read low
# [41] = locus YJL095W, strain BCK1 (second series), active compounds read low
# [42] = locus YJL115W, strain asf1, active compounds read low
# [43] = locus YJL129C, strain trk1, active compounds read low
# [44] = locus YJL154C, strain vps35, active compounds read low
# [45] = locus YJL164C, strain tpk1, active compounds read low
# [46] = locus YJL166W, strain qcr8, active compounds read low
# [47] = locus YKL160W, strain elf1, active compounds read low
# [48] = locus YKR026C, strain gcn3, active compounds read low
# [49] = locus YKR091W, strain srl3, active compounds read low
# [50] = locus YLL001W, strain dnm1, active compounds read low
# [51] = locus YLL026W, active compounds read low
# [52] = locus YLL041C, strain sdh2, active compounds read low
# [53] = locus YLR027C, strain aat2, active compounds read low
# [54] = locus YLR221C, strain rsa3, active compounds read low
# [55] = locus YLR258W, strain gsy2, active compounds read low
# [56] = locus YLR262C, strain YPT6 (second series), active compounds read low
# [57] = locus YLR320W, strain mms22, active compounds read low
# [58] = locus YLR342W, strain FKS1, active compounds read low
# [59] = locus YLR357W, strain rsc2, active compounds read low
# [60] = locus YLR370C, strain arc18, active compounds read low
# [61] = locus YLR384C, strain iki3, active compounds read low
# [62] = locus YML120C, strain ndi1, active compounds read low
# [63] = locus YMR058W, strain fet3, active compounds read low
# [64] = locus YMR125W, strain sto1, active compounds read low
# [65] = locus YMR129W, active compounds read low
# [66] = locus YMR205C, strain PFK2, active compounds read low
# [67] = locus YMR231W, strain pep5, active compounds read low
# [68] = locus YNL071W, strain lat1, active compounds read low
# [69] = locus YNL209W, strain ssb2, active compounds read low
# [70] = locus YNL248C, strain rpa49, active compounds read low
# [71] = locus YNL322C, strain KRE1 (second series), active compounds read low
# [72] = locus YNR049C, strain mso1, active compounds read low
# [73] = locus YOR001W, strain rrp6, active compounds read low
# [74] = locus YOR070C, strain gyp1, active compounds read low
# [75] = locus YOR080W, strain dia2, active compounds read low
# [76] = locus YOR083W, strain WHI5, active compounds read low
# [77] = locus YOR106W, strain vam3, active compounds read low
# [78] = locus YOR265W, strain rbl2, active compounds read low
# [79] = locus YOR270C, strain vph1, active compounds read low
# [80] = locus YOR290C, strain snf2, active compounds read low
# [81] = locus YPL051W, strain arl3, active compounds read low
# [82] = locus YPL078C, strain atp4, active compounds read low
# [83] = locus YPL106C, strain sse1, active compounds read low
# [84] = locus YPL240C, strain hsp82, active compounds read low
smiles,measurement,setting,value
Cc1nc(N=Nc2ccc(C(=O)O)cc2)c(COP(=O)(O)O)c(C=O)c1O,normalized growth,"locus YAL040C, strain CLN3, active compounds read low",0.978
same,normalized growth,"locus YCL061C, strain MRC1 (second series), active compounds read low",1.01
same,normalized growth,"locus YDR150W, strain NUM1, active compounds read low",1.02
same,normalized growth,"locus YDR363W, strain ESC2, active compounds read low",1
same,normalized growth,"locus YER002W, strain NOP16, active compounds read low",1.02
same,normalized growth,"locus YMR263W, strain SAP30, active compounds read low",1.01
same,normalized growth,"locus YMR307W, strain GAS1, active compounds read low",1.04
same,normalized growth,"locus YNL128W, strain TEP1, active compounds read low",0.99
same,normalized growth,"locus YNL175C, strain NOP13, active compounds read low",1.01
same,normalized growth,"locus YNL197C, strain WHI3, active compounds read low",1.01
same,normalized growth,"locus YNL224C, strain SQS1, active compounds read low",1.01
same,normalized growth,"locus YOR083W, strain WHI5 (second series), active compounds read low",1.03
same,normalized growth,"locus YPL055C, strain LGE1, active compounds read low",1.01
same,normalized growth,"locus YPL241C, strain CIN2, active compounds read low",1.01
COC(=O)C1=COC(OC2OC(CO)C(O)C(O)C2O)C2C(C)CC(=O)C12O (centres undefined),normalized growth,[1],0.942
same,normalized growth,[2],0.994
same,normalized growth,[3],0.975
same,normalized growth,[4],0.991
same,normalized growth,[5],0.944
same,normalized growth,[6],0.986
same,normalized growth,[7],0.983
same,normalized growth,[8],1.02
same,normalized growth,[9],0.995
same,normalized growth,[10],0.982
same,normalized growth,[11],0.978
same,normalized growth,[12],0.987
same,normalized growth,[13],1
same,normalized growth,[14],0.986
same,normalized growth,[15],0.994
same,normalized growth,[16],0.965
same,normalized growth,[17],0.985
same,normalized growth,[18],0.982
same,normalized growth,[19],1.03
same,normalized growth,"locus YDR195W, strain ref2",0.989
same,normalized growth,[20],0.993
same,normalized growth,[21],0.959
same,normalized growth,[22],0.994
same,normalized growth,[23],0.898
same,normalized growth,[24],0.989
same,normalized growth,[25],0.984
same,normalized growth,[26],0.984
same,normalized growth,[27],0.977
same,normalized growth,[28],0.985
same,normalized growth,[29],0.987
same,normalized growth,[30],1.01
same,normalized growth,[31],0.989
same,normalized growth,[32],0.966
same,normalized growth,[33],0.997
same,normalized growth,[34],0.991
same,normalized growth,[35],1.01
same,normalized growth,[36],1.01
same,normalized growth,[37],0.953
same,normalized growth,[38],0.967
same,normalized growth,[39],0.993
same,normalized growth,[40],0.983
same,normalized growth,[41],0.982
same,normalized growth,[42],0.972
same,normalized growth,[43],1
same,normalized growth,[44],0.978
same,normalized growth,[45],0.946
same,normalized growth,[46],0.975
same,normalized growth,[47],0.979
same,normalized growth,[48],0.986
same,normalized growth,[49],0.978
same,normalized growth,[50],1.01
same,normalized growth,[51],0.987
same,normalized growth,[52],0.98
same,normalized growth,[53],1.01
same,normalized growth,[54],1.03
same,normalized growth,[55],0.993
same,normalized growth,[56],0.984
same,normalized growth,[57],1.03
same,normalized growth,[58],0.999
same,normalized growth,[59],0.975
same,normalized growth,[60],1.01
same,normalized growth,[61],0.998
same,normalized growth,[62],0.955
same,normalized growth,[63],0.987
same,normalized growth,[64],0.937
same,normalized growth,[65],0.975
same,normalized growth,[66],0.945
same,normalized growth,[67],0.99
same,normalized growth,[68],0.974
same,normalized growth,[69],1
same,normalized growth,[70],1.03
same,normalized growth,[71],0.978
same,normalized growth,[72],0.971
same,normalized growth,[73],1.02
same,normalized growth,[74],0.996
same,normalized growth,[75],0.992
same,normalized growth,[76],0.98
same,normalized growth,[77],0.94
same,normalized growth,[78],0.999
same,normalized growth,[79],1.02
same,normalized growth,[80],0.927
same,normalized growth,[81],0.999
same,normalized growth,[82],0.954
same,normalized growth,[83],0.959
same,normalized growth,[84],0.986
COc1ccc(-c2cc(=O)c3c(O)cc(OC)c(OC)c3o2)c(OC)c1,normalized growth,[1],0.977
same,normalized growth,[2],1.02
same,normalized growth,[3],1.02
same,normalized growth,[4],0.997
same,normalized growth,[5],0.964
same,normalized growth,[6],0.989
same,normalized growth,[7],1.04
same,normalized growth,[8],0.966
same,normalized growth,[9],1.01
same,normalized growth,[10],1.01
same,normalized growth,[11],1
same,normalized growth,"locus YCL061C, strain MRC1, active compounds read low",1.03
same,normalized growth,[12],1.04
same,normalized growth,[13],1.03
same,normalized growth,[14],1.02
same,normalized growth,[15],1.02
same,normalized growth,[16],1.04
same,normalized growth,[17],0.97
same,normalized growth,[18],0.943
same,normalized growth,[19],1.02
same,normalized growth,"locus YDR195W, strain ref2",1.07
same,normalized growth,[20],1.02
same,normalized growth,[21],1.05
same,normalized growth,[22],1.03
same,normalized growth,[23],0.846
same,normalized growth,[24],1.01
same,normalized growth,[25],1.1 [resistant] (active)
same,normalized growth,[26],1.04
same,normalized growth,[27],0.971
same,normalized growth,[28],1.02
same,normalized growth,[29],1.05
same,normalized growth,[30],0.956
same,normalized growth,[31],1
same,normalized growth,[32],0.998
same,normalized growth,[33],1.02
same,normalized growth,[34],1.04
same,normalized growth,[35],1.04
same,normalized growth,[36],1.01
same,normalized growth,[37],0.975
same,normalized growth,[38],0.985
same,normalized growth,"locus YHR030C, strain SLT2, active compounds read low",1.04
same,normalized growth,"locus YHR079C, strain IRE1, active compounds read low",1.03
same,normalized growth,[39],1
same,normalized growth,[40],1.04
same,normalized growth,[41],1.01
same,normalized growth,"locus YJL095W, strain BCK1, active compounds read low",0.967
same,normalized growth,[42],1.05
same,normalized growth,[43],1.02
same,normalized growth,[44],1.04
same,normalized growth,[45],0.95
same,normalized growth,[46],1
same,normalized growth,"locus YJL187C, strain SWE1, active compounds read low",1.02
same,normalized growth,"locus YJR066W, strain TOR1, active compounds read low",0.973
same,normalized growth,[47],0.993
same,normalized growth,[48],1.05
same,normalized growth,[49],1.03
same,normalized growth,[50],1.01
same,normalized growth,[51],1.02
same,normalized growth,[52],1.02
same,normalized growth,[53],0.996
same,normalized growth,"locus YLR113W, strain HOG1, active compounds read low",0.932
same,normalized growth,[54],0.966
same,normalized growth,[55],1.01
same,normalized growth,[56],0.907
same,normalized growth,[57],0.966
same,normalized growth,[58],0.997
same,normalized growth,[59],0.994
same,normalized growth,[60],1.03
same,normalized growth,[61],1.02
same,normalized growth,[62],1.02
same,normalized growth,[63],0.917
same,normalized growth,[64],1.05
same,normalized growth,[65],1.03
same,normalized growth,[66],1.01
same,normalized growth,[67],1.03
same,normalized growth,[68],1.02
same,normalized growth,"locus YNL183C, strain NPR1, active compounds read low",0.893
same,normalized growth,[69],0.937
same,normalized growth,[70],1.05
same,normalized growth,[71],1.04
same,normalized growth,[72],1.03
same,normalized growth,[73],1.01
same,normalized growth,[74],0.997
same,normalized growth,[75],1.04
same,normalized growth,[76],0.962
same,normalized growth,[77],0.944
same,normalized growth,"locus YOR231W, strain MKK1, active compounds read low",1.03
same,normalized growth,[78],1.01
same,normalized growth,[79],1.03
same,normalized growth,[80],0.961
same,normalized growth,[81],0.916
same,normalized growth,[82],1.03
same,normalized growth,[83],0.983
same,normalized growth,[84],1.02
same,normalized growth,"locus YPL256C, strain CLN2, active compounds read low",1.01
